# The panel holds about 83,000 compounds, 20% with a hit somewhere; the sample as a whole holds those more often.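 Single-concentration screen, 48 h exposure, 96-well plates. Endpoint: percent growth. Below 10 = active.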 Values without a mark were called inactive. The source made the active and inactive calls.
# Key:
# Assay in all cases: NCI-60 one-dose screen, 48 h (100 = growth as untreated, 0 = no growth, -100 = all killed)
# Settings in all cases: 10 µM unless noted
# DU-145 prostate = test system: DU-145 prostate
# K-562 leukemia = test system: K-562 leukemia
# MALME-3M melanoma = test system: MALME-3M melanoma
# MDA-MB-231 breast = test system: MDA-MB-231 breast
# RXF 393 renal = test system: RXF 393 renal
# SF-268 CNS = test system: SF-268 CNS
# SF-295 CNS = test system: SF-295 CNS
# SF-539 CNS = test system: SF-539 CNS
# UACC-257 melanoma = test system: UACC-257 melanoma
# M14 melanoma = test system: M14 melanoma
# HCT-15 colon = test system: HCT-15 colon
# HT29 colon = test system: HT29 colon
# SNB-75 CNS = test system: SNB-75 CNS
# SNB-19 CNS = test system: SNB-19 CNS
# U251 CNS = test system: U251 CNS
# PC-3 prostate = test system: PC-3 prostate
# UACC-62 melanoma = test system: UACC-62 melanoma
# LOX IMVI melanoma = test system: LOX IMVI melanoma
# SK-MEL-28 melanoma = test system: SK-MEL-28 melanoma
# SK-MEL-5 melanoma = test system: SK-MEL-5 melanoma
SMILES,growth (DU-145 prostate),growth (K-562 leukemia),growth (MALME-3M melanoma),growth (MDA-MB-231 breast),growth (RXF 393 renal),growth (SF-268 CNS) [%],growth (SF-295 CNS),growth (SF-539 CNS),growth (UACC-257 melanoma),growth (M14 melanoma),growth (HCT-15 colon),growth (HT29 colon),growth (SNB-75 CNS),growth (SNB-19 CNS),growth (U251 CNS),growth (PC-3 prostate),growth (UACC-62 melanoma),growth (LOX IMVI melanoma),growth (SK-MEL-28 melanoma),growth (SK-MEL-5 melanoma)
CCn1c2ccccc2c2cc(C(O)c3cccc4ncccc34)ccc21 (centres undefined),8.08% (active),8.65% (active),57.7%,24.3%,40.6%,28.6,18.4%,6.53% (active),70.8%,-4.81% (active),11.6%,8.32% (active),31.1%,36.4%,19.2%,13.4%,16%,-8.41% (active),61.5%,–
Cn1ncc(CC(=O)O)c1-n1nnc2cc(Cl)ccc2c1=O,109%,98.4%,93.9%,94.5%,114%,103,91.7%,96.7%,100%,100%,107%,103%,81.1%,96%,103%,103%,94.8%,–,144%,110%
Nc1ncnc2c1N=C(c1ccc([N+](=O)[O-])cc1)CC(c1ccc3c(c1)OCO3)N2 (centres undefined),94.6%,93.4%,107%,75%,75.6%,90.1,67.5%,85.7%,116%,119%,103%,97.3%,69.1%,83.6%,89%,72.6%,77.9%,85.3%,108%,–
O=C(OCc1ccc2c(Br)cc(Br)c(O)c2n1)N1CCN(C(=O)c2cc3ccccc3[nH]2)CC1,48.9%,21.7%,51.5%,46.3%,41%,31.6,21.3%,47.9%,31.5%,30%,19.6%,59.6%,40.5%,31.6%,12.9%,27.5%,19%,28.7%,58.1%,–
COC(=O)c1nc(-c2ccc(C)cc2)oc1N1CCOCC1,98.1%,95.6%,115%,105%,89.6%,98.1,99%,95.9%,100%,102%,84.8%,86.8%,84.6%,94.9%,100%,110%,88%,–,104%,103%
COc1ccc(-c2nc(SCCC(C)C)nc(N/N=C(/C)c3ccc(N)cc3)c2C#N)cc1,97.1%,94.3%,104%,82.3%,86.2%,92,102%,87.9%,102%,111%,97.6%,104%,81.4%,81.6%,90.3%,96.5%,87.5%,91.6%,121%,–
Cc1nc2ccccc2c(/C=C/c2ccc(Cl)cc2)c1C(=O)/C=C/c1ccccc1,9.75% (active),6.19% (active),-20.4% (active),9.11% (active),-41.8% (active),51.3,10.7%,-48.8% (active),-3.79% (active),-0.144% (active),-30.3% (active),-15.7% (active),39.7%,-16.2% (active),-74.3% (active),23.3%,0.158% (active),–,8.62% (active),13.7%
O=C1OCC2=C1C(c1cccc(F)c1)c1cc3c(cc1N2CCO)CCC3 (centres undefined),2.44% (active),9.4% (active),50.9%,26.9%,32.3%,23.3,-6.45% (active),-28.9% (active),90.1%,7.72% (active),7.86% (active),5% (active),29.6%,23.9%,14.3%,24.2%,42%,16.2%,54.7%,–
COc1ccccc1/C=C/C1=C(C)CCC(c2ccccc2OC)C1C (centres undefined),-8.51% (active),18.2%,80.9%,17.2%,28.5%,16.3,-45.9% (active),0.327% (active),57.9%,-10.7% (active),9.57% (active),5.56% (active),42.2%,19.6%,15.4%,-33.2% (active),10%,7.24% (active),49.8%,–
CCN1C(=O)N(CC)C2C1NN=c1s/c(=C3\C(=O)N(C)c4ccccc43)c(=O)n12 (centres undefined),11.9%,9.16% (active),40.8%,33.9%,-14.1% (active),70.5,7.04% (active),-24.7% (active),94.6%,43.1%,22.2%,11.5%,-10.8% (active),37.2%,34.9%,35%,29.1%,47.7%,52.6%,–
CN1CCN(Cn2nc(-c3cc(Cl)cc(Cl)c3Cl)oc2=S)CC1,108%,68.8%,101%,94.4%,99.5%,109,87.7%,106%,77.8%,107%,99.5%,102%,80.9%,95.4%,97.5%,92.1%,99.7%,–,110%,101%
CC1=C(C(=O)c2ccccc2)C(c2ccc3c(c2)OCO3)NC(=S)N1 (centres undefined),78.7%,24.6%,54.5%,79.1%,59.5%,75.8,51.2%,36.4%,57.2%,34.6%,33.7%,18.5%,-1.4% (active),63.8%,37.5%,61.5%,51.6%,36.2%,70.9%,–
C[C@H]1c2ccccc2CN1CCCOc1cc2c(cc1OCC1CC1)C1(CCCC1)C(N)=N2,75.6%,2.69% (active),-84.7% (active),34.5%,34.2%,70.6,55.3%,48.1%,-68.1% (active),-70.4% (active),2.62% (active),2.94% (active),74.9%,83.9%,48.7%,44.6%,57.4%,–,-61% (active),-84.6% (active)
O=C1NC(=O)C(=Cc2cc(-c3ccc(Cl)cc3)n(-c3ccccc3)n2)C(=O)N1,105%,90.6%,99.2%,99.8%,86%,105,93.8%,96.5%,101%,93.1%,89.4%,112%,92.4%,87.3%,96.7%,100%,90.5%,–,98.5%,96.6%
COc1cccc(C2C3=C(COC3=O)N(CCO)c3cc4c(cc32)OCCO4)c1 (centres undefined),-38.9% (active),6.5% (active),69.6%,8.33% (active),11.2%,23.8,-5.81% (active),-23.1% (active),53.6%,-11.7% (active),2.89% (active),-30.7% (active),-14.1% (active),9.81% (active),2.46% (active),20.3%,24.8%,22.1%,38.7%,–
COc1cc2c(c(OC)c1OC)C(=O)CC(c1cccc(C(=O)Nc3ccc(Br)cc3)c1)O2 (centres undefined),73%,6.2% (active),70%,50.8%,66.5%,64.2,63.6%,82.8%,74.7%,57.7%,57.9%,75%,51.1%,80.2%,83.4%,5.38% (active),40.9%,57.9%,74.5%,–

# — PubChem BioAssay (NCI)
